# The full list was thinned out, with hits kept by preference.
# TTR transcr act: TTR transcription activators in neuroblastoma reporter cells, primary screen, cell-based, luminescence, SH-SY5Y, TTR promoter Gaussia luciferase; 100% = recombinant luciferase protein wells; activation, % at 16.7 µM; 1.3% of 92,000 active; AID 1117267, 2014;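 active = activation above the mean of all tested compounds plus 3 SD, cut at about 9.5% in these data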;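 also: cells exposed to compounds for one day before reading; 0% = median of all test compound wells on the plate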
# TTR inh HuH7: TTR promoter reporter inhibitors in hepatoma cells, counter-screen for TTR transcription activator project, cell-based, luminescence, HuH7 hepatoma | 4% of 1,100 active | HuH7 TTR promoter-Gaussia luciferase reporter | AID 1117279, 2014 | inhibition, % at 16.7 µM | shares compounds with TTR transcr act;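 active = average inhibition above the solvent-only control wells' mean plus 3 SD, cut at about 15% in these data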;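 also: 0% = cells with DMSO only and 100% = cells with inhibitor control FD; inhibitors lower well luminescence so higher value means more inhibition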
# TTR up confirm: TTR transcription activators, retest, confirmation, cell-based, luminescence, SH-SY5Y, triplicate. activation, % at 16.7 µM. 1,100 tested, under 10 active. SHSY5Y TTR promoter Gaussia luciferase; 100% = purified Lucia enzyme wells, no cells. AID 1117280, 2014. shares compounds with TTR transcr act;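 active = mean activation above a set limit taken from the earlier primary screen, cut at about 11% in these data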;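 also: 0% = DMSO-treated cells and 100% = recombinant Lucia luciferase without cells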
# Starred values were filed as active, the others as inactive.
SMILES,TTR transcr act,others
CC(=O)c1ccc(NC(=O)c2cn(C)c(=O)c3ccccc23)cc1,-0.5,
Cc1ccc(S(=O)(=O)N2CCN(C(=O)Cn3cnc4c3c(=O)n(C)c(=O)n4C)CC2)cc1C,0.7,
N#C/C(=C\c1ccc[nH]1)C(=O)NCC1CCCO1 (configuration not stated),11.4*,TTR inh HuH7=-7.5;TTR up confirm=-0.2
Nc1ccc(CCc2ccccn2)cc1,1.0,
Cc1c(C2(O)CCCCC2)[nH]c2ccc(C(F)(F)F)cc12,-3.9,
O=C(NCc1ccc(F)cc1)C1CCCN(S(=O)(=O)c2cccc3nonc23)C1 (configuration not stated),2.1,
Cc1cccc(N2CCN(S(=O)(=O)c3ccc4c(c3)OCCO4)CC2)c1C,0.1,
COC(=O)c1c(-c2ccc(OC)cc2)sc2ccc(OC)cc12,-0.6,
CN(CCCC(=O)O)c1ccc(N=Nc2ccc([N+](=O)[O-])cc2)cc1,-2.5,
CCN=C1SC(C(=O)Nc2cc(Cl)cc(Cl)c2)CC(=O)N1CC (configuration not stated),0.2,
CC1CCCN(C(=O)CCc2ccccc2)C1 (configuration not stated),1.2,
O=C(NCc1ccccc1)c1cc(=O)c2ccccc2o1,26.2*,TTR inh HuH7=-12.6;TTR up confirm=4.3
Cc1ccc(C(=O)OCC(=O)NC2CCCc3ccccc32)o1 (configuration not stated),18.1*,TTR inh HuH7=-9.0;TTR up confirm=-0.4
CCOc1ccc(NC(=O)Cn2nnc(C(=O)NCc3cccs3)c2N)cc1,20.8*,TTR inh HuH7=-6.5;TTR up confirm=-0.8
COc1ccc(NC(=O)C(F)(OC)C(F)(F)F)c(OC)c1 (configuration not stated),13.8*,TTR inh HuH7=-8.1;TTR up confirm=0.7
Cn1c(SCC(=O)NC2CCCC2)nnc1-c1cccs1,-0.9,
Cn1nnnc1SC1CC(=O)N(c2ccccc2)C1=O (configuration not stated),1.1,
CC1(c2ccc(OC(F)F)cc2)NC(=O)N(CC(=O)Nc2ccc3c(c2)OCO3)C1=O (configuration not stated),-2.4,
Cc1cc(C(=O)C(C)Sc2cccc[n+]2[O-])c(C)n1-c1ccc(Cl)cc1 (configuration not stated),-2.4,
CC(C)c1ccccc1NC(=O)C1CCCN(C(=O)c2ccc(Cl)cc2)C1 (configuration not stated),0.0,
CCOC(=O)Nc1sc(NS(=O)(=O)c2ccccc2)nc1C,10.5*,TTR inh HuH7=-18.7;TTR up confirm=2.5
Cc1cc(C(=O)N/N=C/c2cccc(OC(=O)c3cccc(Br)c3)c2)n[nH]1,-1.5,
COc1ccc(-n2c(SCC(=O)NCC3CCCO3)nc3c(c2=O)SC(C)C3)cc1 (configuration not stated),6.1,
Cc1c(C(=O)O)cccc1-n1c(C)cc(C=O)c1C,-0.2,
CC1CCCC(NC(=O)CCNC(=O)c2ccc([N+](=O)[O-])cc2)C1C (configuration not stated),-0.1,
SMILES,TTR transcr act,others
Cn1nnnc1Sc1ncnc2scc(-c3cc4ccccc4o3)c12,-13.2,
CCOC(=O)[C@@H]1[C@H]2COc3cc(OC)ccc3[C@@H]2N2C(=O)N(c3ccc(F)cc3)C(=O)[C@]12C,-0.5,
OCC[C@H]1C[C@@H](O)[C@H](O)[C@@]2(CCCCO2)O1,5.7,
COc1ccc2[nH]c(C(=O)N(Cc3ccccn3)Cc3ccccn3)cc2c1,0.7,
CCC(C)[C@H](NS(=O)(=O)c1ccc(C)cc1)C(=O)N1CCC(C(=O)N2CCC(C(N)=O)CC2)CC1 (some centres not stated),2.3,
O=c1c2ccccc2oc2ccc(NCCCn3ccnc3)cc12,0.6,
S=c1[nH]nc(-c2ccncc2)n1/N=C/C=C/c1ccccc1,4.8,
O=C(NNC(=O)c1ccccc1O)c1ccc(Br)cc1,1.3,
COc1ccc(CNC(=O)CN2C(=O)COc3ccc(S(=O)(=O)N4CCCC4)cc32)cc1,-0.2,
Cc1ccc(S(=O)(=O)N(CCCc2c(C)nc[nH]c2=O)c2ccccc2)cc1,0.9,
O=S1(=O)c2ccc(N3CC[C@H](O)C3)cc2OCCCN1C1CC1,3.1,
CN(c1ccccc1)S(=O)(=O)c1cccc(NC(=O)CSc2nnc(C3CC3)n2C)c1,2.0,
O=C(Nc1c(-c2ccc(F)c(F)c2)nc2ncccn12)C1CC1,-1.3,
COc1cc(-c2cc(C(=O)O)c3cc4c(cc3n2)OCCO4)cc(OC)c1OC,1.8,
S=c1[nH]nc(CSc2nc3ccccc3s2)o1,14.5*,TTR inh HuH7=-10.2;TTR up confirm=-0.7
COC(=O)[C@]12C[C@H](CC(=O)NCc3cccs3)C(=O)N(Cc3ccc(Cl)cc3Cl)C1=C[C@H](C(C)C)O[C@@H]2C1CC1,0.4,
CCCn1c(SCC(=O)N(C)CC(=O)Nc2ccc(C)cc2)n[nH]c1=O,1.3,
Cc1ccc(/C=C(\C#N)C(=O)NCC2CCCO2)o1 (configuration not stated),5.0,
O=C(NNC(=O)C1CCCCC1)c1cnccn1,12.5*,TTR inh HuH7=-8.6;TTR up confirm=0.1
COc1cc(OC)cc(C(C)c2ccc(C)cc2)c1 (configuration not stated),0.6,
O=C(COC(=O)/C=C/c1cccc(C(F)(F)F)c1)Nc1ccc(Cl)cn1,2.7,
O=C(NC1CC1)C1CCN(c2ccc(S(=O)(=O)N3CCOCC3)cc2Cl)CC1,-1.6,
OC(CCCC(O)c1ccccc1)c1ccccc1 (configuration not stated),-2.1,
CN(C)Cc1cc2ccccc2c2c1COC2,12.2*,TTR inh HuH7=-13.5;TTR up confirm=-0.6
CCCOc1ccc(C(=O)OCC(=O)c2c(N)n(C)c(=O)n(C)c2=O)cc1OC,-0.3,
SMILES,TTR transcr act,others
C=CCN1C(C(=O)OCC)CSCCS1(=O)=O (configuration not stated),1.3,
CC(C)(C)C(=O)Nc1nc(NC(=O)C(C)(C)C)nc(-c2ccccc2Cl)n1,10.5*,TTR inh HuH7=0.5;TTR up confirm=-0.7
CC(=O)Nc1sc2c(c1-c1nc3ccccc3s1)CCCNC2,7.3,
O=C(COC(=O)c1cc(Br)ccc1O)NNC(=O)c1ccc([N+](=O)[O-])cc1,-1.8,
CCCCCC(=O)N1C[C@H](O)[C@@H](n2cc(C3CC3)nn2)C[C@@H]1c1ccc(Cl)cc1,-0.5,
CCN(c1ccccc1)S(=O)(=O)c1ccc(F)cc1,0.8,
CC(=O)c1cnc2cc(-c3cccc(Br)c3)nn2c1C,9.7*,TTR inh HuH7=-1.3;TTR up confirm=0.4
O=C1c2ccccc2C(=O)N1c1nccs1,-0.3,
O=C(CSc1ncccc1C(=O)O)c1cccc(C(F)(F)F)c1,-1.3,
COC(=O)c1cn(-c2ccccc2)nc1-c1ccncc1,-3.3,
C[C@@H]1CN([C@@H](C)CO)C(=O)c2cccc(NC(=O)Nc3cccc4ccccc34)c2O[C@H]1CN(C)S(=O)(=O)c1ccc(Cl)cc1,0.1,
OC(COC(c1ccc(Cl)cc1)c1ccc(Cl)cc1)CN1CCN(c2ccccn2)CC1 (configuration not stated),-0.5,
COc1ccc(Cl)cc1C(=O)O/N=C(\N)c1ccncc1,1.3,
O=C(C1Cc2ccccc2CN1C(=O)c1ccccc1)N1CCN(c2ccccc2)CC1 (configuration not stated),-1.3,
CCOC(=O)c1ccc(N[C@@H]2CCN3C(=O)c4ccccc4[C@@H]3C[C@H]2O)cc1,1.2,

# Screening results (PubChem BioAssay)
